The structures appear in SMILES notation. Screen size: about 48,000 compounds; about 13,000 (27%) showed an effect of 50% or more. Some of the results follow.

In the test the test system is Wolbachia pipientis. The test is described as follows: Anti-Wolbachia Cell-Based Screen. The format is functional. The arrangement: scale not given: in the data most compounds retested in dose-response had high values. Particulars: 5 µM.
In the case of `Cc1cc(NC(=O)C(C)N2CCN(c3nc(C)cs3)CC2)on1` (centres undefined), the “Percent Effect” value was 1.656%. As to `N#Cc1cccc(CN(CC(=O)N2CCCC2)CC2CCCO2)c1` (centres undefined), the “Percent Effect” value is given as 11.29%. For `Cc1cc(C)n(-c2cncc(N3CCC(C(=O)N(C)C)CC3)n2)n1`, the “Percent Effect” value is -4.811%. To `CCN1CCN(c2ccc(F)cc2C(C)NCc2noc(C)n2)CC1` (centres undefined) belongs 6.672%; to `CN(Cc1ccccc1)CC1CC2(CO1)CN(c1nncs1)C2` (centres undefined), 4.017%.

Turning to `COc1ccc(CCC2CCCN(CC(=O)O)C2)cc1` (centres undefined), the “Percent Effect” value was 116.8%. The result for `Cc1cccc(C)c1OC1CN(Cc2cnc(N3CCOCC3)nc2)C1` reads -7.257%; that for `COCc1cc(N(Cc2ccsc2)C2CC2)n2ncnc2n1`, -20.66%. The result for `CCn1cnnc1C1CCN(C(=O)c2cc(C)n(CC)c2C)CC1` reads 80.75%. The result for `Cc1noc(C)c1CN1CCC2(CC1)C(c1ccccc1)CC(=O)N2C.O=C(O)C(F)(F)F` (centres undefined) reads 90.48%; that for `COC(C)c1cccc(NCc2ccsc2)c1` (centres undefined), -13.03%.

Take `CCOC1COC2(CCN(Cc3cccc(C)n3)CC2)C1.O=C(O)C(F)(F)F` (centres undefined): the “Percent Effect” value turned out to be 109.8%.

As for `CCN(Cc1nc2c(cnn2C)c(=O)[nH]1)Cc1cccs1`, the “Percent Effect” value was determined as 17.21%. To `CN(Cc1ccc(N(C)C)cc1)C(=O)NCc1nnc2n1CCC2` belongs 115.6%; to `Cc1cc(N2CCOC(c3ccncn3)C2)ncn1` (centres undefined), 99.32%; to `O=C(CCNC(=O)c1ccoc1)Nc1ccc(F)cc1F`, -4.684%. The result for `COc1cc2c(cc1OC)C(=O)C(Sc1nncn1C)C2` (centres undefined) reads 119.4%; that for `CN(C(=O)NCc1ccncc1)C1CCN(c2ccccc2)C1=O` (centres undefined), -1.353%. The result for `CN(Cc1cnn(C)c1)S(=O)(=O)N1CCCCC1` reads -3.727%; that for `COCCc1noc(CN2CCCCC2Cn2cc(C)cn2)n1` (centres undefined), 4.505%.

Take `CC1=N[C@@]2(CC[C@@H]3CN(Cc4ccc(C)cc4)C[C@@H]32)C(=O)N1CC1CC1.O=C(O)C(F)(F)F`: the “Percent Effect” value was found to be 104.5%. The result for `Cn1nnc2c1C(COCc1ccccn1)CN(C(=O)c1ccsc1)C2.O=C(O)C(F)(F)F` (centres undefined) reads -2.517%; that for `CCC(CC)CN1CCC2(CCC(=O)N2OCc2ccccc2F)CC1`, 5.285%; that for `COc1cc(C)c(CN2CCC3(CC2)C(C(=O)O)CC(=O)N3C)cc1C` (centres undefined), 7.232%. As to `CCN(CC)Cc1ccccc1NCc1c(C)noc1C`, the “Percent Effect” value is on record as -28.25%. The result for `COc1ccc(N(C)C(=O)C2CN(C)CCO2)cc1F` (centres undefined) reads 4.691%.

Turning to `O=C(C1CCCO1)N1CCC(n2cc(-c3ccc(F)cc3)nn2)CC1` (centres undefined), the “Percent Effect” value was determined as -2.259%. To `CC(NC(=O)c1ccc(C(N)=O)cc1)c1cccc(N2CCOC2=O)c1` (centres undefined) belongs 7.135%; to `Cc1cccc(C(C)(C)NC(=O)CCS(C)(=O)=O)c1`, 2.509%; to `O=C(CCCn1cncn1)NC1CCc2nccn2C1` (centres undefined), 92.38%. The result for `Cc1noc(C)c1CN1CCc2ncnc(-c3cnn(C)c3)c2CC1.O=C(O)C(F)(F)F` reads 103.6%; that for `O=S(=O)(CCCn1cncn1)Cc1ccc(F)cc1Cl`, 8.322%. To `CCOC(=O)c1ccc(CNC(=O)c2ccncc2Cl)o1` belongs 1.896%; to `O=C(Cn1cc(C(=O)O)ccc1=O)NCc1ccc(F)c(Cl)c1`, 13.7%; to `CN(CC1(C)COC1)C(=O)c1cc(-c2ccnn2C)nc2ccccc12`, 116.9%. As for `CC(C)OCCC(=O)Nc1c(-c2ccc(F)cc2)ncn1C`, the “Percent Effect” value is listed as 6.912%. The result for `O=C(O)C(=O)O.c1ccc2c(c1)SCCC2NCc1ccc(N2CCOCC2)cc1` (centres undefined) reads -0.4171%; that for `Cl.Cn1nc(C2CCCN(Cc3ccc(F)c(F)c3)C2)c2nccnc21` (centres undefined), 94.15%. Turning to `CCn1ncc2c1C(COCC1CC1)CN(c1ccc(C)nn1)C2.O=C(O)C(F)(F)F.O=C(O)C(F)(F)F` (centres undefined), the “Percent Effect” value was found to be 84.42%. The result for `COc1c(C2CCCN2Cc2nnc(C3CC3)n2C)c(C)nn1C` (centres undefined) reads 1.396%; that for `COCCc1noc(-c2cn(Cc3ccc(OC)cc3)nn2)n1`, 3.926%; that for `CCNC(=O)[C@@H]1C[C@@H](NC(=O)c2ccsc2)CN1CCCSC`, 107.8%. To `O=C1CNc2ncnc(Nc3cnn(Cc4ccccc4)c3)c2N1` belongs 115.8%; to `Cc1cc(NCCO)nc(N2CCN(C)CC2)c1C#N`, 2.525%; to `CN(Cc1ccc(Cl)s1)C(=O)c1cccc(OCC(N)=O)c1`, -4.963%. The result for `c1ccc(CNC[C@H]2Cn3ccnc3CO2)cc1` reads -10.94%; that for `CC1CN(C(=O)C2(c3cccc(F)c3)CCOCC2)CCO1` (centres undefined), -11.59%; that for `CCN(CC)C(=O)CN(C)C1CCc2ccccc21` (centres undefined), -5.842%. For the compound `CC(CNC(=O)c1cc(N2CCNC2=O)ccc1F)c1ccccc1` (centres undefined), the “Percent Effect” value is -2.028%. For `O=C(O)C(F)(F)F.O=S(=O)(C1CC1)N1CCC2(CC1)CN(Cc1nccs1)CCO2`, the “Percent Effect” value was 4.912%. For `Cc1cc(C(=O)NS(=O)(=O)Cc2ccon2)c(C)o1`, the “Percent Effect” value is listed as 30.96%.

Consider `Cc1ccc(-c2nnc(CN3CCCCC3Cn3cncn3)o2)cc1` (centres undefined), for which the “Percent Effect” value worked out at 107.2%. The result for `CN1CCCN(C(=O)c2cccc(S(=O)(=O)NCC3(C)COC3)c2)CC1` reads -12.18%; that for `Cn1ccc(C(=O)NC2CCC23CCN(C(=O)c2cnccn2)CC3)c1` (centres undefined), 13.19%. To `COC(=O)[C@H]1C[C@@H](O)CCN1S(=O)(=O)c1cc(C)c(Cl)cc1C` belongs -11.31%; to `CCc1nc(CNc2ccc(C(=O)NCc3ccco3)cc2C)no1`, -7.097%. The result for `CC(C)C(NC(=O)NCc1cccnc1N(C)C)c1cccs1` (centres undefined) reads 97.46%.

As for `CC1(C)CC(=O)N(CC(=O)Nc2ccon2)c2ccccc21`, the “Percent Effect” value amounted to 100.4%. Turning to `CC(C)NC(=O)c1ccc2nnc(C3CCN(C(=O)NC(C)C)C3)n2c1` (centres undefined), the “Percent Effect” value was found to be 5.911%. To `CCc1ccc(CN(C)Cc2nc(-c3cnccn3)no2)nc1` belongs 12.77%. Turning to `O=S(=O)(N1CCCC1)N(Cc1ccccc1)CC1CCCO1` (centres undefined), the “Percent Effect” value is listed as 124.5%. To `Cc1cccc2c1nc1n2[C@@H](CNC(=O)NC(C)C)COC1` belongs -19.06%. Turning to `N#Cc1cccc(S(=O)(=O)N2CCCCC2CCN2CCCC2=O)c1` (centres undefined), the “Percent Effect” value came to 2.931%. For the compound `Cc1cccc(C)c1-n1nnnc1C1(NCc2ccco2)CCCC1`, the “Percent Effect” value is given as 75.79%.

Consider `CC1CN(C(=O)C2(c3ccc(F)cc3F)CCOCC2)CCO1` (centres undefined), for which the “Percent Effect” value is listed as -18.6%. In the case of `Cc1ccc(C(=O)N2C[C@@H]3CCCO[C@@H]3[C@H](N3CCOCC3)C2)cn1.O=C(O)C(F)(F)F.O=C(O)C(F)(F)F`, the “Percent Effect” value is recorded as -9.984%. The result for `Cc1nc(C2CCCN(C(=O)Cn3ccccc3=O)C2)no1` (centres undefined) reads -7.453%; that for `NC(=O)CCn1ccc(NC(=O)C2(c3ccc(F)cc3)CCC2)n1`, -29.44%; that for `CC(C)C(C)N1Cc2cccc(NCC(=O)N(C)C)c2C1` (centres undefined), 11.84%. The result for `N#Cc1ccc(NCCCN2C(=O)COc3ccccc32)nc1` reads -5.647%. Turning to `CCC(C)N(C)C(=O)Nc1ccc(N2CCSCC2)cc1C` (centres undefined), the “Percent Effect” value is recorded as -11.87%.

As to `Cc1cc(CNC(=O)CCN2CCN(c3ccccn3)CC2)c(C)o1`, the “Percent Effect” value is on record as -14.14%.

Turning to `CC(C)CN1CCN(S(=O)(=O)c2cn(C)cn2)[C@H]2CS(=O)(=O)C[C@H]21`, the “Percent Effect” value was -0.9827%. With `c1ccc2c(c1)CC(Cc1cc(N3CCCC3)cnn1)CO2` (centres undefined), the “Percent Effect” value was 9.635%. The result for `C[C@@H]1C[C@H]2CN(C(=O)c3cccc4c3OCCO4)C[C@H]2O1` reads -11.28%; that for `Cc1[nH]ncc1C(=O)N1CCCC(n2cncn2)C1` (centres undefined), -1.83%.

Take `O=C(O)C(F)(F)F.O=C(O)C(F)(F)F.O=C(O)CN1CCCC2(CCN2Cc2cccc(F)c2)C1` (centres undefined): the “Percent Effect” value stood at 109.4%. Turning to `CC(C)=CCCC(C)CN1CCC(n2cc(CO)nn2)CC1` (centres undefined), the “Percent Effect” value is -18.32%. To `CC(C)NC(=O)N1CCN(S(=O)(=O)C2CC2)CC2(CNC(=O)C2)C1` (centres undefined) belongs 10.45%; to `CCC(CNC(=O)c1c(C)nn(C)c1OC)Oc1ccccc1` (centres undefined), -1.987%; to `CCc1nnsc1C(=O)NC(CC(C)C)C(=O)OC` (centres undefined), -4.538%. To `c1cnc(-c2nc(CN3CCOC(Cn4cncn4)C3)cs2)nc1` (centres undefined) belongs 0%. The result for `CN(C)c1cc(CNC(=O)c2cc(Cl)ccn2)ccn1` reads 157.2%; that for `Cc1nc(N2CCC3(CCCNC3=O)C2)nc2c1CCCC2` (centres undefined), 1.379%; that for `CC(C)c1cc(C(=O)N2CCN(Cc3ccsc3)CC2)n[nH]1`, 8.435%.

For the compound `O=C(N[C@@H]1CC[C@@H](N2CCCC2)[C@@H]1O)c1cc2cccc(F)c2[nH]1`, the “Percent Effect” value is 98.49%. With `CCCN1CCCC2(CCN(Cc3cncn3C3CCCCC3)C2)C1=O` (centres undefined), the “Percent Effect” value is -18.59%. The result for `CNc1ncccc1CN1CCN(C)CC(C(N)=O)C1` (centres undefined) reads 105.8%; that for `CC(=O)N1CC(=O)N(c2ccccc2)CC12CCN(CC1CC1)C2.O=C(O)C(F)(F)F` (centres undefined), -3.194%; that for `O=C(c1cnccn1)N1CCc2c(COCC3CC3)cncc2C1`, -0.9982%. The result for `Cc1cn[nH]c1C1CCCCN1C(=O)CCc1ccc(F)cc1` (centres undefined) reads 129.4%; that for `CC(=O)c1cccc(NC(=O)CN2CCCCC2C(=O)N2CCCC2)c1` (centres undefined), -9.292%. As to `O=C(NCC1CC2(CO1)CN(Cc1cccs1)C2)C1CCC1.O=C(O)C(F)(F)F` (centres undefined), the “Percent Effect” value is given as 112.2%. To `COc1cc(C)nc(N2CCN(C(=O)CN(C)C3CC3)CC2)n1` belongs -6.068%; to `CC1c2ncc(CNC(=O)C3CC3)n2CCN1CC1CCC1.O=C(O)C(F)(F)F` (centres undefined), 88.49%; to `Cc1nc(N2CCOCC2)nc2c1COCC21CCN(CC(C)C)C1` (centres undefined), 0.306%.

On to `Cc1cc(C2CCC2)nc(N2CCC3(CC2)OCCCC3O)n1` (centres undefined), for which the “Percent Effect” value is recorded as -2.811%. The result for `Nc1ccnc(N2CCC(CCc3ccccc3)(C(=O)O)CC2)n1` reads -1.622%; that for `CN(Cc1ccc2c(c1)OCCO2)C(=O)Cn1ccccc1=O`, -2.106%. To `CCSCCC(=O)NCc1cc2n(n1)CCN(C(=O)N(C)C)C2` belongs -0.2016%; to `O=C(NC1CCCC1)NC1CCc2[nH]c(=O)ccc2C1` (centres undefined), 2.289%; to `Cc1nc(NC(=O)OC(C)(C)C)sc1C#N`, 16.95%.

Consider `CC(SCCC(=O)NC(N)=O)c1cccc(F)c1` (centres undefined), for which the “Percent Effect” value is listed as -9.647%. The result for `Cc1nc(CN2Cc3nccn3CC(CN3CCOCC3)C2)cs1.O=C(O)C(F)(F)F.O=C(O)C(F)(F)F` (centres undefined) reads -3.569%; that for `CCOC(=O)C1CCCN(c2nccc(-n3nc(C)cc3C)n2)C1` (centres undefined), 112.5%. The result for `CNc1cc(N2CCC(O)(CNC(=O)c3ccc(C)nc3)C2)ncn1` (centres undefined) reads 87.58%; that for `CN(Cc1noc(C2CC2)n1)C1CCCN(c2cccnn2)C1` (centres undefined), 100.2%. On to `Cc1ccc(CN2CCC3(CCC3NC(=O)c3ccn(C)c3)CC2)s1.O=C(O)C(F)(F)F` (centres undefined), for which the “Percent Effect” value is on record as 90.78%. The result for `CC(C)CN1CCC(C(=O)NCCNC(=O)c2ccoc2)CC1` reads 9.069%.

Values taken from ChEMBL document CHEMBL3988442, “University of Dundee, Small-Polar-MMV Screening Library” (2021).
